This passage reports sensor-assay potency score (higher = more potent) results from the OligoGym collection.
Further: reference of the scale not given here.

The first assay deals with TELO2. Put plainly: pooled miR-30 sensor sort-seq; sequence = guide strand. The note with it: shRNA.
TGTAAGAACAGAAGCTTCTGGG displayed a sensor-assay potency score (higher = more potent) of 0.738. TTTCTCAGCCACGTCCGCCAGC gave a sensor-assay potency score (higher = more potent) of -1.03. On the same count and under the same terms, for TTCTGGGTCATCACAAACTGGG the value was -0.844.

For the next assay, the target named is TFAP4. The assay is described as above. The note with it: shRNA.
TTGCTGTTGGCGATCTCCCGCC: the sensor-assay potency score (higher = more potent) was -0.484. On the same count and under the same terms, for AATCACCTTGAGCTTTTCCGGG the value was -1.02. Still for that read-out and setting: for TTCACGATGACAGCTCGCCGCT the value was -1.34.

Regarding TTCCCGCTCCAGCTTCTCCTGG, the sensor-assay potency score (higher = more potent) was -1.47. Still for that read-out and setting: with TTGAGGGACTGGAATCCCGCGT the figure was -0.113; with TTGGCAAGGCTACAGAGCCCTC, -1.54. Sequence TCGTCCTCCCAGATGTCCGGGG displayed a sensor-assay potency score (higher = more potent) of -0.989. Still for that read-out and setting: for TACATGTGGGCCTCCAGCGAGC the value was -1.01.

Take TTCTCTCCGTCTGTGTGGGGGA: the sensor-assay potency score (higher = more potent) is -0.652. The sequence TGCTGAGCTTCTCTCCGTCTGT yielded a sensor-assay potency score (higher = more potent) of -0.432. Still for that read-out and setting: for TTCGTCCTTGTCCTCTGCCCGC the value was -1.28; for ATCACCTTGAGCTTTTCCGGGT, -0.563.

The target of another assay is TFEB. The description is as above. The note with it: shRNA.
The sequence TCTCCTTTCAATTAAGTTGTGA came in with a sensor-assay potency score (higher = more potent) of -0.161. The same measure, in the same setting: with ATCTGTGAGCTCTCGCTTCTGG the figure was -0.356; with TCATTGATGTTGAACCTTCGTC, -0.00793. For the sequence AAGGACATCGTCCAGACGCATA, the sensor-assay potency score (higher = more potent) is -1.55. On to TAGCGTGTTGGGCATCTGCATT, for which the sensor-assay potency score (higher = more potent) is -1.17. The same measure, in the same setting: with TTGTTGGTCATCTCCAGGCGGC the figure was -1.28; with TTGCAGGTCCTTCTGCATCCTC, -1.28.

The sequence TTGATGTTGAACCTTCGTCTCC yielded a sensor-assay potency score (higher = more potent) of -0.765.

TTCGCTAGGCAGCTCCTGCTTC: the sensor-assay potency score (higher = more potent) is -0.419. TAGCAGTGAGTCGTCCAGGAGC: the sensor-assay potency score (higher = more potent) is -1.35. Same read-out and setting: for TACACATTCAGGTGGCTGCTGG the value was -0.605.

A further assay addresses TFPI2. The description is as above. The note with it: shRNA.
TAGGTGAAAGCATCACAGGTTC yielded a sensor-assay potency score (higher = more potent) of -0.157.

Take TGTCGTAGTAGTAACGGAGAAG: the sensor-assay potency score (higher = more potent) is -1.18. TACCTGTCGTAGTAGTAACGGA showed a sensor-assay potency score (higher = more potent) of -0.941.

Regarding TTAGATTAAAGAAATACTTTTC, the sensor-assay potency score (higher = more potent) is -0.873.

As for TTATTCTTCAGATACAACCATA, the sensor-assay potency score (higher = more potent) was -1.04. Sequence TTGGATTAAAATAATAGCGAGT displayed a sensor-assay potency score (higher = more potent) of -0.659.

Regarding TCTCACAAACAGTTGAACCATA, the sensor-assay potency score (higher = more potent) is -1.02.

With TTGTATTAATAAAAACTGGTGA, the sensor-assay potency score (higher = more potent) was -0.407. On the same count and under the same terms, with TATAGGTGAAAGCATCACAGGT the figure was -0.811; with TACAAGTAGCTTCATCTGGAAA, -1.17. Consider TCATCTTTTGGACTGTAGCAAA, for which the sensor-assay potency score (higher = more potent) was -1.13.

For the sequence TTTATATCTTATGCATTGCAAG, the sensor-assay potency score (higher = more potent) is -1.47.
